Assay results from publication PMC5540273 (PLoS ONE, 2017).

Experiments:
Details in all cases: concentration: 1 μM, replicates: in singlicate; n = 1
GRK7 = tested on: GRK7
GSK3A = tested on: GSK3A
GSK3B = tested on: GSK3B
HASPIN = tested on: T1, HASPIN
T1 construct: gene GSG2

HCK = tested on: HCK
HIPK1 = tested on: HIPK1
HIPK2 = tested on: HIPK2
HIPK3 = tested on: HIPK3
HIPK4 = tested on: HIPK4
HPK1 = tested on: HPK1
HUNK = tested on: HUNK
ICK = tested on: ICK
IGF1R = tested on: IGF1R
IKK-alpha = tested on: T2, IKK-alpha
T2 construct: gene CHUK

IKK-beta = tested on: T3, IKK-beta
T3 construct: gene IKBKB

IKK-epsilon = tested on: T4, IKK-epsilon
T4 construct: gene IKBKE

INSRR = tested on: INSRR
INSR = tested on: INSR
IRAK1 = tested on: IRAK1
IRAK3 = tested on: IRAK3
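Also: KINOMEscan kinase panel screen.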

COc1ccc(CNC(=O)NC2CCN(c3ccnc(Nc4cc(OC)c(OC)c(OC)c4)n3)C2)cc1 (centres unmarked) [GSK1379748]
%Inh (GRK7): 0%
%Inh (GSK3A): 7%
%Inh (GSK3B): 0%
%Inh (HASPIN): 38%
%Inh (HCK): 0%
%Inh (HIPK1): 0%
%Inh (HIPK2): 8%
%Inh (HIPK3): 33%
%Inh (HIPK4): 0%
%Inh (HPK1): 53%
%Inh (HUNK): 3%
%Inh (ICK): 8%
%Inh (IGF1R): 0%
%Inh (IKK-alpha): 0%
%Inh (IKK-beta): 0%
%Inh (IKK-epsilon): 20%
%Inh (INSRR): 0%
%Inh (INSR): 0%
%Inh (IRAK1): 63%
%Inh (IRAK3): 63%

Cn1cncc1-c1ccc2ncnc(Nc3ccc(OCc4ccccc4)cc3)c2c1 [GW320571]
%Inh (GRK7): 0%
%Inh (GSK3A): 0%
%Inh (GSK3B): 4%
%Inh (HASPIN): 10%
%Inh (HCK): 0%
%Inh (HIPK1): 41%
%Inh (HIPK2): 49%
%Inh (HIPK3): 51%
%Inh (HIPK4): 13%
%Inh (HPK1): 32%
%Inh (HUNK): 0%
%Inh (ICK): 0%
%Inh (IGF1R): 24%
%Inh (IKK-alpha): 0%
%Inh (IKK-beta): 0%
%Inh (IKK-epsilon): 0%
%Inh (INSRR): 22%
%Inh (INSR): 3%
%Inh (IRAK1): 11%
%Inh (IRAK3): 3%

Clc1cc(Cl)cc(Nc2ccnc(Nc3cc(Cl)cc(Cl)c3)n2)c1 [GSK175726]
%Inh (GRK7): 0%
%Inh (GSK3A): 30%
%Inh (GSK3B): 0%
%Inh (HASPIN): 0%
%Inh (HCK): 10%
%Inh (HIPK1): 32%
%Inh (HIPK2): 1%
%Inh (HIPK3): 7%
%Inh (HIPK4): 0%
%Inh (HPK1): 38%
%Inh (HUNK): 0%
%Inh (ICK): 7%
%Inh (IGF1R): 16%
%Inh (IKK-alpha): 0%
%Inh (IKK-beta): 10%
%Inh (IKK-epsilon): 39%
%Inh (INSRR): 0%
%Inh (INSR): 13%
%Inh (IRAK1): 15%
%Inh (IRAK3): 2%

COc1ccc2nc(-c3cccc(C)n3)nc(Nc3ccncc3)c2c1 [GSK204919]
%Inh (GRK7): 0%
%Inh (GSK3A): 0%
%Inh (GSK3B): 19%
%Inh (HASPIN): 15%
%Inh (HCK): 0%
%Inh (HIPK1): 0%
%Inh (HIPK2): 0%
%Inh (HIPK3): 11%
%Inh (HIPK4): 0%
%Inh (HPK1): 28%
%Inh (HUNK): 9%
%Inh (ICK): 0%
%Inh (IGF1R): 0%
%Inh (IKK-alpha): 0%
%Inh (IKK-beta): 22%
%Inh (IKK-epsilon): 3%
%Inh (INSRR): 0%
%Inh (INSR): 0%
%Inh (IRAK1): 4%
%Inh (IRAK3): 0%
